According to PubChem BioAssay:
Several values for one entry are separate records, joined by “and”; a condition that tells them apart may be missing. Identical values can stand only once. A structure can be active in one record and inactive in another. Activity calls are given as the source filed them. Rule as the data show it: active = fold change permeability below about 0.7 or above about 1.3; inactive = in between.

test: compounds altering in vitro BBB leakiness – cell-based, FITC-avidin fluorescence, HTS, primary screen (AID 1963498); conditions: brain endothelial barrier, actives lie on both sides; also: test concentration not given here

Fold change permeability, […] (active) and 1.1 (inactive):
O=C1NC(=O)C(c2ccccc2)(c2ccccc2)N1

Fold change permeability, inactive:
NC(=O)NO 1.1, NC12CC3CC(CC(C3)C1)C2 0.9, OC(CCN1CCCCC1)(c1ccccc1)C1CCCCC1 (centres undefined) 0.8, CNCC(O)c1ccc(O)c(O)c1 (centres undefined) 0.8, COc1ccc(-c2csc(NC(=O)[C@H]3CCCCN3S(=O)(=O)c3ccc(C)cc3)n2)cc1 0.9, Cc1ccc(S(=O)(=O)Nc2ccccc2N2CCCCC2)s1 1, NCCCCC(=O)O 1.1, OCCN1CCN(CCCN2c3ccccc3C=Cc3ccccc32)CC1 1.2, CNC[C@H](O)c1ccc(O)c(O)c1 0.8, COc1ccc2c(c1)c(CC(=O)O)c(C)n2Cc1ccc(Cl)cc1 1, O=C1CCc2cc(OCCCCc3nnnn3C3CCCCC3)ccc2N1 0.9, S=C(S)N1CCCC1 1, CC(/C=C1\SC(=S)N(CC(=O)O)C1=O)=C\c1ccccc1 1, CN(C)CCCN1c2ccccc2Sc2ccc(C(F)(F)F)cc21 1.2, CN(C)CCCC1(c2ccc(F)cc2)OCc2cc(C#N)ccc21 (centres undefined) 0.9, C[N+](C)(C)CCOC(=O)CCC(=O)OCC[N+](C)(C)C 0.9, N[C@H](C(=O)O)[C@H](O)c1ccc(O)c(O)c1 0.9, CC(C[N+](C)(C)C)OC(N)=O (centres undefined) 1, Cc1[nH]c(=O)c(C#N)cc1-c1ccc2nccn2c1 0.8, C[N+](C)(C)CCOP(=O)(O)OP(=O)([O-])OC[C@H]1O[C@@H](n2ccc(N)nc2=O)C(O)[C@H]1O (some centres undefined) 1.1, O=C(c1ccc(F)cc1)C1CCN(CCn2c(=O)[nH]c3ccccc3c2=O)CC1 1.2, FC(F)(F)c1ccccc1-n1ccnc1 1.2, C[N+](C)(C)CCOC(N)=O 0.9

Fold change permeability, active:
Clc1ccc2nsnc2c1NC1=NCCN1 1.9, COc1ccccc1N1CCN(CCCNc2c(C)c(=O)n(C)c(=O)n2C)CC1 1.5, Cn1cc(C2=C(c3ccc(Cl)cc3Cl)C(=O)NC2=O)c2ccccc21 3.6, NCCCNCCCCNCCCN 1.6, CC(Nc1nc(N2CCNCC2)nc2ccccc12)c1ccccc1 (centres undefined) 2.4, CC1=C(/C=C/C(C)=C/C=C/C(C)=C/C(=O)O)C(C)(C)CCC1 1.3, CCCCCCCCCCCC(=O)c1c(O)c(C(=O)CCCCCCCCCCC)c(O)c(C2CC(c3ccc(O)cc3)Oc3cc(O)ccc32)c1O (centres undefined) 1.4, C/C(=C\c1ccc(C(=O)O)cc1)c1ccc2c(c1)C(C)(C)CCC2(C)C 1.7, N=C(N)N1CCc2ccccc2C1 1.3, COC(=O)C1=C(C)NC(C)=C(C(=O)O[C@@H]2CCCN(Cc3ccccc3)C2)[C@@H]1c1cccc([N+](=O)[O-])c1 1.4, CSc1ccccc1N1CCN(CCCCCC(=O)NC2CCCc3ccccc32)CC1 (centres undefined) 1.3, CC(C)=CCC/C(C)=C/COc1ccc2ccc(=O)oc2c1 2, CCCCNc1ccc(C(=O)OCCN(C)C)cc1 1.8, N[C@@H](Cn1ccc(=O)c(O)c1)C(=O)O 1.8, CCCCOc1ccc(CC/C=C2\SC(=O)N(CCN)C2=O)cc1 1.6
